Test results from PubChem BioAssay (Tox21).
Values joined by “and” are separate entries in the source; they are usually repeats but may differ in a detail not shown here. Equal values may be shown once. Inconclusive results are not listed. Entries that show only a call come without a potency. More than one record can exist for a structure, and the calls need not agree. Active and inactive are the calls of the source. Calls come from the whole dose curve; as a rule, active = well fitted activation curve with a large enough effect in the repeat runs; inconclusive = weak or mixed curves; inactive = flat fitted curve, though single readings scatter.

Test: A CellTox Green Cytotoxicity Assay to monitor cytotoxicity in HepG2 cells - 32 hour (AID 1224883); note: nearly all actives have a fitted effect of over 50% in size
Conditions: CellTox Green fluorescence; series mostly up to 76.8 µM
Source text: National Center for Advancing Translational Sciences [NCATS]
NIH Chemical Genomics Center [NCGC]
U.S. Environmental Protection Agency [EPA]
National Institutes of Environmental Health Sciences [NIEHS]
National Toxicology Program [NTP]
Cell-based models are critical for drug discovery. Determining the natural cytotoxic effects resulting from test compounds is an essential research activity. A CellTox Green Cytotoxicity Assay to monitor cytotoxicity in real time of continues cell culture during 40 hours of the compound treatment was used to screen Tox21 10K library compounds in HepG2 cells. CellTox Green Cytotoxicity Assay is a nonlytic, homogeneous, biofluorescent method to measure cytotoxicity in cell culture after experimental manipulation. The assay system uses a proprietary asymmetric cyanine dye that is excluded from viable cells but preferentially stains the dead cell's DNA. […] Viable cells produce no appreciable increases in fluorescence. Therefore, the fluorescence signal produced by the binding interaction with dead cell DNA is proportional to cytotoxicity.
The mixture of HepG2 cell suspension and reagents were dispensed at 600cells/6 ul/well in 1536-well tissue culture treated black solid bottom plates using a Multidrop dispenser. After the assay plates were incubated at a 37 C/5% CO2 incubator for 5 hours, 23 nL of compounds dissolved in DMSO, positive and negative controls was transferred to the assay plate by a pintool work station. The plates were incubated at 37 C for 40 hours. The fluorescence intensity were measured at 0h, 8h, 16h, 24h, 32h and 40h time points using ViewLux plate reader during compound treatment.
Potency is the fitted concentration of half-maximal effect.

Row | SMILES | Potency
1 | CCCCCCCCCCCCCC[P+](CCCCCC)(CCCCCC)CCCCCC | 12.4 µM (active) and 17.5 µM (active)
2 | CCC(=O)C(CC(C)N(C)C)(c1ccccc1)c1ccccc1 (stereo not given) | 43.8 µM (active) and 48.6 µM (active) and inactive
3 | CCC[N+]1(C)CCCC1 | inactive
4 | CCOP(=S)(OCC)Oc1ccc2c(C)c(Cl)c(=O)oc2c1 | inactive
5 | CCCC[n+]1ccccc1 | inactive
6 | CC[N+]1(C)CCCC1 | inactive
7 | COc1ccc(N)cc1 | inactive and 245 nM (active)
8 | O=C(O)c1nc(Cl)ccc1Cl | inactive
9 | CC(=O)O | inactive
10 | CCn1cc[n+](C)c1C | inactive
11 | Nc1ccc(Cl)cc1 | inactive
12 | Nc1ccc(-c2ccc(N)c(Cl)c2)cc1Cl | 17.5 µM (active) and 14.4 µM (active) and 27.5 µM (active)
13 | C[C@]12CCC(=O)C=C1CC[C@@H]1[C@@H]2CC[C@]2(C)C(=O)CC[C@@H]12 | inactive
14 | CCCC[N+]1(C)CCCC1 | inactive
15 | COc1ccccc1N | inactive
16 | C1CCC(NC2CCCCC2)CC1 | inactive
17 | O=c1[nH]c(=O)n(Cl)c(=O)n1Cl | inactive
18 | CCCCCCCCn1cc[n+](C)c1 | inactive
19 | O=[N+]([O-])c1ccccc1O | inactive
20 | COP(=O)(OC)OC=C(Cl)Cl | inactive

Row | SMILES | Potency
21 | CC(=O)[O][Hg][c]1ccccc1 | 1.53 µM (active) and 1.95 µM (active) and 1.07 µM (active)
22 | CCCC[N+]1(C)CCCCC1 | inactive
23 | CCCC[n+]1ccccc1C | inactive
24 | CCNc1nc(Cl)nc(NCC)n1 | inactive
25 | N#CS | inactive
26 | O=C(O)COc1ccc(Cl)cc1Cl | inactive
27 | O=[N+]([O-])O | inactive
28 | O=S(=O)(O)O | inactive
29 | CCCC[n+]1cccc(C)c1 | inactive
30 | CC[n+]1ccccc1 | inactive
31 | Nc1ccc(-c2ccc(N)cc2)cc1 | inactive
32 | O=C(O)C(Cl)(Cl)Cl | inactive
33 | O=C(O)CCl | inactive
34 | CCCCCC[n+]1ccccc1 | inactive
35 | O=c1nc(O)n(Cl)c(=O)n1Cl | inactive
36 | Nc1ccccc1 | inactive
37 | CCCCCCCCCCCC(=O)O | inactive
38 | CC(Cl)(Cl)C(=O)O | inactive
39 | O=C(O)c1ccccc1O | inactive
40 | Cc1cc(Cl)ccc1N | inactive and 38.9 µM (active)
